From PubChem BioAssay
USP10 inh = human USP10 deubiquitinase inhibition; purified USP10, Ub-rhodamine fluorescence, 60 min; inhibition, % at 20 µM; Q14694; hit rate 1.1% among 47,000
Target sequence (Q14694 whole entry, looked up): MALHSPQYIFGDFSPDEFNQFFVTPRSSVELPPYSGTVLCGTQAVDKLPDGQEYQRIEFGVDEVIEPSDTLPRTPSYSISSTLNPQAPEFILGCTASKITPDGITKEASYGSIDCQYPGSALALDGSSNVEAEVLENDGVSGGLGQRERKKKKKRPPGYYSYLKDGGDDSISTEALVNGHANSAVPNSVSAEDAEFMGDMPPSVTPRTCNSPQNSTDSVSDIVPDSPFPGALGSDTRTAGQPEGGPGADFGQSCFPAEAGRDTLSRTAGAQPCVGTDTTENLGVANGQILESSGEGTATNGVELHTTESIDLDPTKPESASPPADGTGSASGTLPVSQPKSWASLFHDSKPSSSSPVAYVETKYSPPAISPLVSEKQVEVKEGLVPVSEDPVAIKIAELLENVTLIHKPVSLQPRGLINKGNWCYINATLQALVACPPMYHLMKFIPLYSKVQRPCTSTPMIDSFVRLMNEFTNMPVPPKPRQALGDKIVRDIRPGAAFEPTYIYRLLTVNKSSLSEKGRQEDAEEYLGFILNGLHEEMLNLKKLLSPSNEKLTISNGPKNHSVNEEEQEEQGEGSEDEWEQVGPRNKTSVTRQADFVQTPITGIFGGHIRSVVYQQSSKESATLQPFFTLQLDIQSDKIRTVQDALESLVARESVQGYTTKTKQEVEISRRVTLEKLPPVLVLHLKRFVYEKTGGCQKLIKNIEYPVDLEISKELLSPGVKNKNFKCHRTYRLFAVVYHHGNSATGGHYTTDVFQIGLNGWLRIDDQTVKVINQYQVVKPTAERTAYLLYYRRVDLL
USP8 block = human USP8 deubiquitinase inhibition | hit rate 4.2% among 47,000 | purified USP8, Ub-rhodamine cleavage fluorescence, 30 min | inhibition, % at 20 µM | P40818
USP17 block = human USP17-like deubiquitinase inhibition | inhibition, % at 50 µM | hit rate 6.5% among 47,000 | purified USP17, Ub-rhodamine cleavage fluorescence, 3 h
USP30 inh = inhibitors of human USP30 deubiquitinase | hit rate 5.3% among 47,000 | Q70CQ3 | inhibition, % at 25 µM | AID 1645860 | purified USP30, Ub-rhodamine cleavage fluorescence
USP28 block = human USP28 deubiquitinase inhibition | purified USP28, Ub-rhodamine cleavage fluorescence, 30 min | hit rate 3% among 47,000 | inhibition, % at 25 µM | Q96RU2 | AID 1645857
Hits are given with their value; 0 = inactive; - = no result given. In the library only some 14% were active in any assay of this set; here they are far more common. Cut-off read from the data, not from the text of the source: active = inhibition above about 30%; inactive = the rest.

SMILES	USP10 inh	USP8 block	USP17 block	USP30 inh	USP28 block
O=C(O)C(Cc1ccccc1)NS(=O)(=O)c1ccc2c(c1)OCCO2 (centres undefined)	0	0	0	0	0
CC(=O)c1ccc(NC(=O)CCn2c(=O)c3cccn3c3ccccc32)cc1	0	0	43	0	0
CS(=O)(=O)Nc1cccc(NC(=O)c2cccc3ncccc23)c1	0	0	0	0	0
COc1cc(-c2nc(C(N)=O)c3[nH]c(=O)n(-c4ccc(C)cc4)c3n2)cc(OC)c1OC	0	0	74.7	45.4	0
Cc1cnn(CC2CN(Cc3nnsc3Cl)CCO2)c1 (centres undefined)	0	0	0	0	0
NC(=O)c1nc(-c2cccnc2)nc2c1[nH]c(=O)n2-c1ccc2c(c1)OCO2	0	53.1	46.1	0	53.0
CCc1ccc(C(C(=O)NC2CCCC2)N(Cc2ccc(OC)cc2)C(=O)c2ccco2)cc1 (centres undefined)	0	0	0	0	0
Cc1ccccc1CNC(=O)c1nnc(C(=O)Nc2ccc(F)cc2)s1	0	0	0	39.3	0
COc1cc2c(cc1OC)C(COc1cc(C)cc(C)c1)NCC2 (centres undefined)	0	64.9	0	0	0
CC1CCc2c(sc3nc(CCC(=O)NCc4ccc5c(c4)OCO5)[nH]c(=O)c23)C1 (centres undefined)	0	45	0	0	0
COCCCN1Cc2cc3cc(OC)ccc3nc2OCC1=O	0	0	0	0	0
O=C1CCSc2c1cccc2C(=O)Nc1cccc(C(F)(F)F)c1	0	0	0	0	0
O=C(CSc1nc2ncc(Cl)cc2[nH]1)Nc1ccc(OCc2ccccc2)cc1	0	0	38	0	0
COc1ccc(C)cc1NC(=O)Cc1csc(NC(=O)c2ccc(=O)[nH]c2)n1	0	82	71	0	0
O=C(CN1CCc2[nH]c3c(F)c(Cl)ccc3c(=O)c2C1)NCc1ccc2c(c1)OCO2	0	0	46	32	0
Cc1cn2c(=O)cc(COC(=O)c3ccc(NC(=O)c4ccccc4)cc3)nc2s1	0	0	39	0	0
O=C(CSc1ccc2nnc(-c3ccccc3)n2n1)c1ccccc1	0	78.7	0	0	0
COc1ccc(CNC(=O)CN2CCN(Cc3ccccc3C)C2=O)cc1	0	0	0	0	0
Cc1ccc(S(=O)(=O)N2CCN3Cc4ccccc4N(C)CC3C2)cc1 (centres undefined)	0	0	0	0	0
CCOC(=O)CNC(=O)c1cc2c(=O)n3ccccc3nc2s1	0	0	0	0	0
COc1ccc(-n2c(N(C)C)nc3cc(C(=O)NC4CC4)sc32)cc1	0	0	0	0	41.5
Cc1cccc2cc3c(nc12)N(C(=O)CCc1ccccc1)CC3	0	0	0	0	0
O=C(Nc1ccc(N2CCOCC2)cc1)c1cc(-c2ccccn2)nc2ccccc12	0	0	0	0	0
O=C(CCN=C1NS(=O)(=O)c2ccccc21)Nc1cccc(C(F)(F)F)c1	0	0	0	0	0
CC(C)CC(=O)N1CC(C(=O)Nc2ccc(F)cc2)C2(CCOCC2)C1 (centres undefined)	0	0	45.6	0	0
SMILES	USP10 inh	USP8 block	USP17 block	USP30 inh	USP28 block
Cc1ccc(C(=O)N2CCCC(c3nnc4ccccn34)C2)cc1C (centres undefined)	0	0	0	0	0
Nc1nc(/C=C/c2ccc(Cl)cc2)nc(-c2ccccc2O)n1	0	0	36.5	0	0
O=C(COC(=O)CCc1ccc(S(=O)(=O)N2CCOCC2)cc1)Nc1ccc2c(c1)OCCO2	0	0	-	0	65
Cc1cc(C)c(S(=O)(=O)Nc2cc(C(=O)O)ccc2N2CCN(C)CC2)c(C)c1	0	77	0	0	0
O=C1NC2(CCCc3ccccc32)C(=O)N1Cc1ccc(F)cc1 (centres undefined)	0	0	0	0	0
CC[C@H](C)C[C@H]1CC[C@](O)([C@](C)(O)C(=O)N[C@@H]2C(=O)N3NCCC[C@@H]3C(=O)N(O)[C@@H](C)C(=O)NCC(=O)N3NCCC[C@H]3C(=O)N(O)[C@H](C)C(=O)O[C@H]2C(C)C)O[C@@H]1C	0	0	41	61	48
COc1ccc2[nH]c3c(c2c1)CCN1C(=O)N(c2ccc(C(=O)Nc4ccc5c(c4)OCO5)cc2)C(=O)[C@]31C	0	0	0	0	0
c1ccc(-n2cc(-c3noc(-c4ccco4)n3)nn2)cc1	0	0	0	0	0
O=C(Nc1ccc(Sc2ccc(F)cc2)cc1)c1cccc(C(F)(F)F)c1	0	0	0	40	0
Cc1ccc(Cn2nnc3c(=O)[nH]c(C4CCN(C(=O)CC(C)(C)C)CC4)nc32)cc1	0	0	0	0	32
O=C(Cn1c(Cc2ccccc2)nc2ccccc21)N1CCc2ccccc21	0	48.6	0	32.4	0
COc1cccc([C@@H]2c3c(C)nn(C)c3NC(=O)[C@H]2NC(=O)c2ccc(Cl)cc2)c1	0	0	0	0	34.9
Cc1ccc2cc(NC(=O)CC(CC(=O)O)c3ccccc3)ccc2n1 (centres undefined)	0	0	53	-	-
COc1ccc(CNC(=O)Cn2cnc3ccccc32)cc1OC	0	0	0	0	0
Cc1cc(=O)n(CC(=O)NCc2ccc3c(c2)OCO3)c(-c2ccc(F)cc2)n1	0	0	0	0	0
Cc1ccc2nc(-c3cc4ccc(C)c(C)c4[nH]c3=O)c(NC3CCCC3)n2c1	0	0	41	0	0
COc1cc(C(=O)OCc2csc(-c3ccccc3)n2)cc(Cl)c1OC	0	0	0	0	0
CN(Cc1ccccc1)S(=O)(=O)c1ccc(NC(=O)c2ccc(Cl)cc2)cc1	0	0	0	31	0
O=C(NCCc1ccccc1F)[C@@H]1Cc2c([nH]c3ccccc23)C2c3ccccc3C(=O)N21 (some centres undefined)	0	0	0	0	0
O=C(Nc1ccc2c(c1)OCO2)c1ccc(CN2CCc3ccccc3C2)cc1	0	0	0	0	31
Cc1ccc(S(=O)(=O)Nc2c(-n3cnnc3)n[nH]c2C)cc1C	0	0	0	0	0
O=C(O)c1ccc(Cn2cnc3ccccc3c2=O)o1	0	0	0	0	0
COc1ccc(C)cc1-n1nnnc1SCC(=O)c1cc(C)ccc1C	0	0	0	32	0
Cn1ccc(-c2cc(C(=O)NCc3ccccn3)c3ccccn23)n1	0	35.5	0	0	0
COc1ccc(C(=O)N2CCC(c3nc4c(nnn4Cc4cc(C)ccc4C)c(=O)[nH]3)CC2)cc1	0	0	36	30	0
SMILES	USP10 inh	USP8 block	USP17 block	USP30 inh	USP28 block
Cc1ccc(S(=O)(=O)N(CC#N)c2nc3nc(C)c(Cl)c(C)n3n2)cc1	0	0	0	0	33
CC(C)Cn1c(=O)[nH]c2c(C(=O)N3CCCCC3)snc2c1=O	0	0	0	0	0
CC1(C)CC(Nc2nc(NCCO)c3ccccc3n2)CC(C)(C)N1	0	0	0	0	0
CC(=O)N1C[C@H]2[C@@H](C1)c1ccccc1[C@@H]2NC(=O)c1ccc2c(c1)OCCO2	0	0	0	0	0
CCN1[C@H]2CCN(Cc3cnn(C)c3)CC[C@@H]2Oc2ccccc2S1(=O)=O	0	0	0	0	0
CC(C(=O)NCCc1ccc(S(N)(=O)=O)cc1)n1sc2ccccc2c1=O (centres undefined)	0	0	0	39	0
Cc1cccc(NC(=O)CSc2ncnc3c2sc2nc(-c4ccccc4)c4c(c23)CCC4)c1	0	0	0	0	0
